Each structure is given as a SMILES string.

Assay [1] deals with Serine/threonine-protein kinase PLK2 (Homo sapiens) (UniProt Q9NYY3). The following applies: at 1 µM.
For assay [2] the target is unchanged. To be noted: at 10 µM.
Assay [3] addresses T1, Mitogen-activated protein kinase kinase kinase 7 (Homo sapiens) (UniProt O43318).
T1 sequence (whole entry): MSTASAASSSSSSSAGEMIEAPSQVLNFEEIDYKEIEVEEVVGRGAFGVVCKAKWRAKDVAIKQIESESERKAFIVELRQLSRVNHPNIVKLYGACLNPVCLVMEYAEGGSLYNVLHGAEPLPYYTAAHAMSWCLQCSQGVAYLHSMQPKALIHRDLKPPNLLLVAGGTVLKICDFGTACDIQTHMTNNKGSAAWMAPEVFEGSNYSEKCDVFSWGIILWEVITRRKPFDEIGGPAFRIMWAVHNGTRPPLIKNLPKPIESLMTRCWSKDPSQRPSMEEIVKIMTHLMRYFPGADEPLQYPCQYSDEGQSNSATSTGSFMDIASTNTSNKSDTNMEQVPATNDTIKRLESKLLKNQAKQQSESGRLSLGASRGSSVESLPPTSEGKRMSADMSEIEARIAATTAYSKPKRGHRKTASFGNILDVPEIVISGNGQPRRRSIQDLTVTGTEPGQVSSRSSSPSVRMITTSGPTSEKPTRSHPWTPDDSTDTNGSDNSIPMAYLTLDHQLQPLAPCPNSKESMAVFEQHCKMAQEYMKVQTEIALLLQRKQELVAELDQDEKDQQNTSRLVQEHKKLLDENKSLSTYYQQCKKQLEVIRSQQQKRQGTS
To be noted: at 10 µM.

Assay [4] concerns the target T2, Serine/threonine-protein kinase TAO1 (Homo sapiens) (UniProt Q7L7X3).
T2 sequence (whole entry): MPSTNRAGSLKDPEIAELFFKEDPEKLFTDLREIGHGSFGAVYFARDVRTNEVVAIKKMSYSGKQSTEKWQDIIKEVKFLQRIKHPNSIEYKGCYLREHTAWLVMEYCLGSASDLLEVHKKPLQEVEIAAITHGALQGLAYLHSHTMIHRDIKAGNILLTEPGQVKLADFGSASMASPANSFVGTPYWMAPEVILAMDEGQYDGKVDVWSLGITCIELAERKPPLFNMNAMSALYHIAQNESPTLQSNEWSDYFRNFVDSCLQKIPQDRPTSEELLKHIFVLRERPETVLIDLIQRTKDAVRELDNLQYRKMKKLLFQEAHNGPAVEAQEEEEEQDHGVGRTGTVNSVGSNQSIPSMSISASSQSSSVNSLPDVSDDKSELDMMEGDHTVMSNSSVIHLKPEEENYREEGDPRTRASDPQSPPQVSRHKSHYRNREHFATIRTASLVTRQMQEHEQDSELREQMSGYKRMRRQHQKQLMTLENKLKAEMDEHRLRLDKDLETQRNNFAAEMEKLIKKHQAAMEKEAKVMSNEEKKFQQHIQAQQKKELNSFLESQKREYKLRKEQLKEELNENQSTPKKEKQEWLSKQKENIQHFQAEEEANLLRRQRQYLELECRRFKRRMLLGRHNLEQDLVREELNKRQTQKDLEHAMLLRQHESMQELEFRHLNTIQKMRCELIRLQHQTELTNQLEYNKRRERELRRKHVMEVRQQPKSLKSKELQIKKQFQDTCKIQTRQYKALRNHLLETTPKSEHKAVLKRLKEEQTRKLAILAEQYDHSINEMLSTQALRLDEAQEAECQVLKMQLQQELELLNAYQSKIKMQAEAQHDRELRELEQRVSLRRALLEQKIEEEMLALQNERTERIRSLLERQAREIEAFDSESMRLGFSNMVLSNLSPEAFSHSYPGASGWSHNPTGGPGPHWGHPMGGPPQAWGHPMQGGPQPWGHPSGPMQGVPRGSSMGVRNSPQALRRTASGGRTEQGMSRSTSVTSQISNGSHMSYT
The following applies: at 1 µM.

Assay [5] addresses T2, Serine/threonine-protein kinase TAO1 (Homo sapiens). To be noted: at 10 µM.
Assay [6] has as its target T3, Serine/threonine-protein kinase TAO3 (Homo sapiens) (UniProt Q9H2K8).
T3 sequence (whole entry): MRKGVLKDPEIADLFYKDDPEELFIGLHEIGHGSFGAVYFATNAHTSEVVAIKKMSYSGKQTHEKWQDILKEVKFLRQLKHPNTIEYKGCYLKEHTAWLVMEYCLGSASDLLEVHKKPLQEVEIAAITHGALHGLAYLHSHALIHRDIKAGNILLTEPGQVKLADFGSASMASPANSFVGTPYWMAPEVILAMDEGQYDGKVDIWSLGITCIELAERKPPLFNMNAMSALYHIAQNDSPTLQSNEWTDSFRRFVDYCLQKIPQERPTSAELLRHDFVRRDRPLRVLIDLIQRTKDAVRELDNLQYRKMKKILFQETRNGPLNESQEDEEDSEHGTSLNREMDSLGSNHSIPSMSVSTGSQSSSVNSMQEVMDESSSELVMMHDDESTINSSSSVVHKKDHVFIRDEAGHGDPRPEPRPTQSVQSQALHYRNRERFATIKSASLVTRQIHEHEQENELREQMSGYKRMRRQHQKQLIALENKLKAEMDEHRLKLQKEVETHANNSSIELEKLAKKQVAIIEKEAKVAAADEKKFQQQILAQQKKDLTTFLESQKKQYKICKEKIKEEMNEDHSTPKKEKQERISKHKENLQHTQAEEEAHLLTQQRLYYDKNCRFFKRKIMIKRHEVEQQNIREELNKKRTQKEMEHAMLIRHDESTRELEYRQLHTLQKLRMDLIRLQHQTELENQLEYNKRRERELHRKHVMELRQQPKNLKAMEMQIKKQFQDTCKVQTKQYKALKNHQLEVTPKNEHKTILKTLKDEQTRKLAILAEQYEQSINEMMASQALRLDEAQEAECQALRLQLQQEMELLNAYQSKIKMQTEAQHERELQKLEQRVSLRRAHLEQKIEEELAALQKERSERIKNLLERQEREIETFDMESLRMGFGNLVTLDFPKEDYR
The following applies: at 1 µM.

In assay [7] the target is T3, Serine/threonine-protein kinase TAO3 (Homo sapiens). The following applies: at 10 µM.
Assay [8] deals with T4, Serine/threonine-protein kinase TBK1 (Homo sapiens) (UniProt Q9UHD2).
T4 sequence (whole entry): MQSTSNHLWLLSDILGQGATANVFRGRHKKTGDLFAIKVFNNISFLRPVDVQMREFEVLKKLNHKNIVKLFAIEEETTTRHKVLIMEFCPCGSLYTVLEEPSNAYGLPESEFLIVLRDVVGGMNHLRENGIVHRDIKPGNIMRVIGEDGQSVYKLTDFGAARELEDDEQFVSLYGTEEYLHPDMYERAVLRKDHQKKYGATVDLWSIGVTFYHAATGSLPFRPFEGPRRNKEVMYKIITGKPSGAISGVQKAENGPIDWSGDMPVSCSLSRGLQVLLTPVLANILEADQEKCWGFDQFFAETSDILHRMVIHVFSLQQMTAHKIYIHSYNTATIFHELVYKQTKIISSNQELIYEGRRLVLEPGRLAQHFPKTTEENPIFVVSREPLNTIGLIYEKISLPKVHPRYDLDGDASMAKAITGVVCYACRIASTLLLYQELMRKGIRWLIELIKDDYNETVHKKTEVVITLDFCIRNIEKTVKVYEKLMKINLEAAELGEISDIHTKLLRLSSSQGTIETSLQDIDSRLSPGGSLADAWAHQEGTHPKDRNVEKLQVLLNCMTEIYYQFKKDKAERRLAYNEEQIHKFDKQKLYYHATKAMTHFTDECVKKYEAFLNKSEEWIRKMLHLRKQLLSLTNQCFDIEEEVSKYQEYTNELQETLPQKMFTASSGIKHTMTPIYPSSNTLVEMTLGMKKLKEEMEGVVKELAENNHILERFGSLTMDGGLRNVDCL
To be noted: at 1 µM.

In assay [9] the target is T4, Serine/threonine-protein kinase TBK1 (Homo sapiens). The following applies: at 10 µM.
Assay [10] concerns the target T5, TGF-beta receptor type-1 (Homo sapiens) (UniProt P36897).
T5 sequence (whole entry): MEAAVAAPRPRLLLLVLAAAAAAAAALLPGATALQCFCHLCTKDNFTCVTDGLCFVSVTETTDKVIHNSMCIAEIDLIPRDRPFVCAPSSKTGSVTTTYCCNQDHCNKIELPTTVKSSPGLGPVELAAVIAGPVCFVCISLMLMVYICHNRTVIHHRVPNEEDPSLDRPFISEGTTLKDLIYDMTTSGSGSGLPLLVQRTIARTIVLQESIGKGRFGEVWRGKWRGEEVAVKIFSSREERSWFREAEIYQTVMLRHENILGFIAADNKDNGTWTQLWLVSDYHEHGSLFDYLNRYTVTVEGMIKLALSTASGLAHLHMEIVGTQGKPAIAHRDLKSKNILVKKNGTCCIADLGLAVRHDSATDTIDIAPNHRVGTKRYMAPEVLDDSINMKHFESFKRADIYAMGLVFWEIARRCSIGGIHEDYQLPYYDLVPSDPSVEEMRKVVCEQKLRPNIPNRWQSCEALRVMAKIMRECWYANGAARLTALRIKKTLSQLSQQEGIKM
The following applies: at 1 µM.

For assay [11], the target named is T5, TGF-beta receptor type-1 (Homo sapiens). To be noted: at 10 µM.
Assay [12] concerns the target Serine/threonine-protein kinase 33 (Homo sapiens) (UniProt Q9BYT3). The following applies: at 1 µM.
Assay [13] has the same target. To be noted: at 10 µM.
Assay [14] has as its target Tyrosine-protein kinase SYK (Homo sapiens) (UniProt P43405). The following applies: at 1 µM.
The target is the same in assay [15]. The following applies: at 10 µM.
The target of assay [16] is T1, Mitogen-activated protein kinase kinase kinase 7 (Homo sapiens). The following applies: at 1 µM.
The target of assay [17] is T6, Serine/threonine-protein kinase TAO2 (Homo sapiens) (UniProt Q9UL54).
T6 sequence (whole entry): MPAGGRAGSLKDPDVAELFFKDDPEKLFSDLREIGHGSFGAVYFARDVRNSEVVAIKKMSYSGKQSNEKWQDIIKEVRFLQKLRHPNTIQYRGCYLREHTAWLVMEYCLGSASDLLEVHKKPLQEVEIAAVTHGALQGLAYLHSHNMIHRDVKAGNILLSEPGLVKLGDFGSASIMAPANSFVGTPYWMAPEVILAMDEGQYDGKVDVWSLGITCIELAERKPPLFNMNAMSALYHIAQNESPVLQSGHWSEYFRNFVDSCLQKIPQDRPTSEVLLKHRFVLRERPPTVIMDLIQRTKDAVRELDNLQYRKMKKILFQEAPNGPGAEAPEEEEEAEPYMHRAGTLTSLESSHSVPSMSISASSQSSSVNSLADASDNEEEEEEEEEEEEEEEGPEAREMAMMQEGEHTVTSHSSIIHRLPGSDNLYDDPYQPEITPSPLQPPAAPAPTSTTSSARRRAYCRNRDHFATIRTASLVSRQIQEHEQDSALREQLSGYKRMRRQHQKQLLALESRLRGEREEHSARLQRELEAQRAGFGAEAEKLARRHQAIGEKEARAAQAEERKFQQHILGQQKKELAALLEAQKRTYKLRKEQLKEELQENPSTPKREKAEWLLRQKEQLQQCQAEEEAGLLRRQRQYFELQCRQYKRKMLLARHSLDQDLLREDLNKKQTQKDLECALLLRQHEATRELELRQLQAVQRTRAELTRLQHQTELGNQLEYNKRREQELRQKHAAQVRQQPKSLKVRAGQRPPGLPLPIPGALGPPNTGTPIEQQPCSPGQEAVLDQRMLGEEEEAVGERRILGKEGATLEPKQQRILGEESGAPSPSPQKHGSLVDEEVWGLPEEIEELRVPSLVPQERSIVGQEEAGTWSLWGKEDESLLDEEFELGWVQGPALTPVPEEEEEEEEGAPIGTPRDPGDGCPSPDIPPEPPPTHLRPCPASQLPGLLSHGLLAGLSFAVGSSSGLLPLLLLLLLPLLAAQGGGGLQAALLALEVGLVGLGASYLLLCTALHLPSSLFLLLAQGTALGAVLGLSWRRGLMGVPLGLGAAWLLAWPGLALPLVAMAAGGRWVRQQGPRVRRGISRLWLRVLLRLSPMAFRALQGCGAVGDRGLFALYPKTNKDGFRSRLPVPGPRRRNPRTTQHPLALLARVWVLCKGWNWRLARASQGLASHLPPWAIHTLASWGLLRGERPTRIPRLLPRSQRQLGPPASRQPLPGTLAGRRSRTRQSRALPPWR
The following applies: at 1 µM.

For assay [18], the target named is T6, Serine/threonine-protein kinase TAO2 (Homo sapiens). To be noted: at 10 µM.
The target in assay [19] is Insulin-like growth factor 1 receptor (Homo sapiens) (UniProt P08069). The following applies: at 1 µM.
Chain of Insulin-like growth factor 1 receptor (Homo sapiens) (P08069 31-736 limits assumed): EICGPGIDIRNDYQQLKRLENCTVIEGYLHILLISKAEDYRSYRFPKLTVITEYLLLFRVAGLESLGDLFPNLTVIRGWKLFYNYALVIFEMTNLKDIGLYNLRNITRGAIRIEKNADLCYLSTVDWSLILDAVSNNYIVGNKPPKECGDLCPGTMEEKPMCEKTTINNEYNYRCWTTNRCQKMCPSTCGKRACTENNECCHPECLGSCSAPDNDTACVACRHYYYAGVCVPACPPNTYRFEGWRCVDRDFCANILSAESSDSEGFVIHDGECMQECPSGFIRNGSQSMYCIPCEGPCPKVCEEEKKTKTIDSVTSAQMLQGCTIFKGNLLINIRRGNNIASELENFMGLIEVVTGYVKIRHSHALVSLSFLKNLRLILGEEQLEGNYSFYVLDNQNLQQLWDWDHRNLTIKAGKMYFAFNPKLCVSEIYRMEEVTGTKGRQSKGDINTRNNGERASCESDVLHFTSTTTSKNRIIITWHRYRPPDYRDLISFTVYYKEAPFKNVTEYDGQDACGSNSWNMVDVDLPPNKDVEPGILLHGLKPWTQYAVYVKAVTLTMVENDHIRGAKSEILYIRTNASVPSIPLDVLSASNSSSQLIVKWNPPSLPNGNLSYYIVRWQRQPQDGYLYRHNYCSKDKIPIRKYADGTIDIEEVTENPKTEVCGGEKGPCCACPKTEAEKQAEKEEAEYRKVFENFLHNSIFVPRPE
Chain of Insulin-like growth factor 1 receptor (Homo sapiens) (P08069 741-1367 limits assumed): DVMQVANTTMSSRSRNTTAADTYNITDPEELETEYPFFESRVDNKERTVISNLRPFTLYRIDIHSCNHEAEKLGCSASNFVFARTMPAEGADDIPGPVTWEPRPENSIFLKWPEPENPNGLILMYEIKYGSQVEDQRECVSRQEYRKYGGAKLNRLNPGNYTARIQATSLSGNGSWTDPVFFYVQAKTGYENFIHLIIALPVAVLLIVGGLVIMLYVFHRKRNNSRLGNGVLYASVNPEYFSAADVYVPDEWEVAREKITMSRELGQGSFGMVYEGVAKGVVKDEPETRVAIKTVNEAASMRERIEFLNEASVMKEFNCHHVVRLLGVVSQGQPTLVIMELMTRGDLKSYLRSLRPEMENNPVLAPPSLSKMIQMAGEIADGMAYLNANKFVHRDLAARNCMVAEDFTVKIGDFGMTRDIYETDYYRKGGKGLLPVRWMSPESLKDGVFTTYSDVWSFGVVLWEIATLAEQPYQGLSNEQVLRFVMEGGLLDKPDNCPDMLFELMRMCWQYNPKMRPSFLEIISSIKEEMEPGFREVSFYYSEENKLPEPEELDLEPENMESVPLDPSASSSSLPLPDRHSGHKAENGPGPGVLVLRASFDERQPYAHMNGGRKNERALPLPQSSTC
Assay [20] shares this target. The following applies: at 10 µM.

Chain of Serine/threonine-protein kinase PLK2 (Homo sapiens) (Q9NYY3 whole entry, looked up): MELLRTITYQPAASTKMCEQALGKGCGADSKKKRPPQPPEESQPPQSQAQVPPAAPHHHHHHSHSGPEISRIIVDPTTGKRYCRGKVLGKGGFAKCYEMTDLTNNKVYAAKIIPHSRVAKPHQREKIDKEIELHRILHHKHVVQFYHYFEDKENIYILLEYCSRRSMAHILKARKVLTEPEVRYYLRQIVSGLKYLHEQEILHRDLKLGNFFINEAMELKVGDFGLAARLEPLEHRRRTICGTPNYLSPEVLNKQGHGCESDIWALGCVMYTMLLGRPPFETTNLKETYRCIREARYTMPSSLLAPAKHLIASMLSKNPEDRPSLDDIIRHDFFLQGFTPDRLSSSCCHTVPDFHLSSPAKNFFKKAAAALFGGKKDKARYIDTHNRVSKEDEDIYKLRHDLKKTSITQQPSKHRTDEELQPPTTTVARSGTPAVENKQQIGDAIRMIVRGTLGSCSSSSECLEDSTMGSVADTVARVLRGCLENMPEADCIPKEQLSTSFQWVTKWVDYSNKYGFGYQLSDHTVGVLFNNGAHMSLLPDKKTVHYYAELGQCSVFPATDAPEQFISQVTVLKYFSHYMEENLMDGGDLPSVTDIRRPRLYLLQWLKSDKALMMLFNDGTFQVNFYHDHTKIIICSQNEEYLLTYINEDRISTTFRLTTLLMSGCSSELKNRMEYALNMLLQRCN
Chain of Serine/threonine-protein kinase 33 (Homo sapiens) (Q9BYT3 whole entry, looked up): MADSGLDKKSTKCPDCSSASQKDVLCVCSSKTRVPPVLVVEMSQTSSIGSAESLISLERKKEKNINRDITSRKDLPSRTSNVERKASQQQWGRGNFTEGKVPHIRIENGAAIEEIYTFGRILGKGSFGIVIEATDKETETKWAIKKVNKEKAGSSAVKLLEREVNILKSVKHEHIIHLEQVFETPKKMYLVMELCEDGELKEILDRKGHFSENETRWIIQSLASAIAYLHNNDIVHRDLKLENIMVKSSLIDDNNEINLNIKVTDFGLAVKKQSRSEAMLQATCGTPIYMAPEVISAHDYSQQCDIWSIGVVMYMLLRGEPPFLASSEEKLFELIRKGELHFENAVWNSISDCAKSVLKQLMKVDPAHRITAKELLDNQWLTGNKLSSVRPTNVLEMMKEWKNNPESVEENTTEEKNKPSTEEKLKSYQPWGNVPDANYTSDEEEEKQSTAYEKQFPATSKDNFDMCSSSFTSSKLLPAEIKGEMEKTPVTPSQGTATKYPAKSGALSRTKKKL

`N/C(=N\[N+](=O)[O-])N/N=C\c1ccc(-c2cccc([N+](=O)[O-])c2)o1`: the residual activity in assay [1] was 99%; in assay [2], 98%; in assay [3] it was 89%; in [4], 91%; in [5], 88%; in assay [6] it was 96%. Besides, the residual activity was found to be 93% in assay [7]; 94% in assay [8]; 72% in assay [9]; 98% in assay [10]; 98% in assay [11].

Take `CCn1cnc2c(Nc3cccc(Cl)c3)nc(N[C@@H]3CCCC[C@@H]3N)nc21`: the residual activity came to 87% in assay [12]; 42% in [13]; 92% in assay [1]; 54% in [2]; 99% in [14]; 57% in assay [15]. Further, the residual activity is 89% in [16]; 65% in assay [3]; 68% in [4]; 15% in assay [5]; 81% in assay [17]; 33% in assay [18]. Moreover, the residual activity in assay [6] worked out at 82%; in assay [7], 43%; in [8], 68%; in assay [9] it was 45%; in assay [11], 79%; in assay [19], 71%. Also, the residual activity in [20] worked out at 44%.
